Source: PubChem
Chronic BCR inh: inhibitors of chronic active B-cell receptor signaling; AID 493014; 340,000 tested, 0.05% active; ABC-DLBCL IkBa-CBG/CBR reporter, luminescence ratio, 4 h; Potency, µM (titrated, usually from 46.1 µM), for the others: at the highest dose activity change, negative = inhibition, actives largely listed as inhibitors; active means well fitted inhibition curve with a large enough effect in the signal ratio, with a control signal flat, not every such curve was filed as active; inconclusive means small, poorly fitted or top-dose-only effect, or effect the other way, or a change in a side signal; the % refers to the signal ratio;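 further: potency means the concentration at half of the fitted maximal effect; plate controls were basal doxycycline-induced cells for no effect and cells given 10 µM MG132 for full effect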
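Doxycycline induced both beetle luciferases in TMD8 lymphoma cells; IKK-driven degradation limits the IkappaBalpha-fused green signal, while red luminescence normalises for cell number and nonspecific effects. Compounds tested up to 46 uM, 4 hrs.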
VP16 counter: inhibits Gal4-VP16 luciferase reporter, ROR gamma counter-screen | Drosophila S2 Gal4-VP16 UAS-luciferase, luminescence, 20 h | Potency, µM (doses to about 53.6 µM), for inactives: at the highest dose activity, negative = inhibition, hits mostly inhibitors | 310,000 tested, 3.5% active | AID 2546;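 further: Gal4-VP16 expression switched on by copper sulfate through the metallothionein promoter; potency means the concentration at half of the fitted maximal effect; on the % scale 0 is the no-effect control and ±100 the full control effect; nearly all actives have a fitted effect of over 50% in size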
SW480 rereplic: induces DNA re-replication in SW480 colon adenocarcinoma cells; SW480 DNA re-replication, Hoechst DNA content imaging, 48 h; Potency, µM (series often up to 46.1 µM), for the others: at the top dose re-replication activation, usual class: activators; 340,000 tested, 1.8% active; further: potency means the concentration at half of the fitted maximal effect; % of control where 0% means no effect; nearly all actives have a fitted effect of over 55% in size
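250 cells/well; 23 nL cpd via pin tool; 48 hr, 37 C, 5% CO2; Hoechst 40 min; imager read of total nuclear intensity, ex 405/em 500-530 nm.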
RORg inh: inhibitors of mouse ROR gamma transcriptional activity | Drosophila S2 Gal4-RORgamma UAS-luciferase reporter, 20 h | Potency, µM (series often up to 53.6 µM), for the others: at the top dose activity change, negative = inhibition, most hits filed as inhibitors | 310,000 tested, 5.4% active; further: potency means the concentration at half of the fitted maximal effect; on the % scale 0 is the no-effect control and ±100 the full control effect; nearly all actives have a fitted effect of over 60% in size
Target sequence (P51450 whole entry, looked up, the tested form may be a part): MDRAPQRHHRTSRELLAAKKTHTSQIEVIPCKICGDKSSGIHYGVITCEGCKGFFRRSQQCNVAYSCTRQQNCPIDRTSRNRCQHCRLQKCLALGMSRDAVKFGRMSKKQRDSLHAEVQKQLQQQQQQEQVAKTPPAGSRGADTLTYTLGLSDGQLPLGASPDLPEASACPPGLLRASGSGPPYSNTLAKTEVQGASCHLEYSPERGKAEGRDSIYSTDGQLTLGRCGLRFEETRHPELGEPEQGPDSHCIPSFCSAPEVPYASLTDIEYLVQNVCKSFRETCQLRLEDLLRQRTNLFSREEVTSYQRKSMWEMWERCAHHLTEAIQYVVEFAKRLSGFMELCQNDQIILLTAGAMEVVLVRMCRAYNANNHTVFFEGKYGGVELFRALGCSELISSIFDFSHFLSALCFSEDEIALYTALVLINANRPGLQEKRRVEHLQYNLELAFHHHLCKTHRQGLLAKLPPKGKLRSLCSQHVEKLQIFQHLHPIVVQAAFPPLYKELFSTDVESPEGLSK
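Drosophila S2 cells stably expressing Gal4-DBD/mouse RORγ fusion under metallothionein promoter plus UAS-luciferase; compound 1 h, then 700 uM CuSO4 induction for 20 h at ambient temperature; inhibition read as reduced luminescence.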
MCF10A rereplic: DNA re-replication induction in MCF 10a cells; MCF 10A DNA re-replication, Hoechst nuclear intensity, 48 h; Potency, µM (titrated, usually from 46.1 µM), inactives show at the highest dose activity, positive = re-replication, most hits filed as activators; 350,000 tested, 2.9% active; AID 624296; further: potency means the concentration at half of the fitted maximal effect; % of control where 0% means no effect; nearly all actives have a fitted effect of over 50% in size
Giardia killer: kills Giardia lamblia; 340,000 tested, 0.15% active; activity change, % at 7.66 µM, hits read low; Giardia lamblia trophozoite viability; AID 540267; in the data active means activity change below about -80%; inconclusive means between about -30% and that limit;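 further: parasites exposed to compound for two days anaerobically before the ATP read; on the % scale 0 is the no-effect control and ±100 the full control effect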
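Each well holds 100 Giardia trophozoites and compound. After two days (48 hrs) at 37 deg C in anaerobic conditions, ATP is quantified by luminescence.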
* = called active by the depositor; ? = inconclusive. Rows were chosen to be rich in hits. Some 8.3% of all compounds tested hit in one or more screens of this group. Unless noted, the call rests on the fitted dose curve; in most records, active means well fitted curve in the direction sought with a large enough effect; inconclusive means small, poorly fitted or top-dose-only effect, or another doubt; inactive means no such curve, though single readings can be large; an effect the other way counts as inactive or inconclusive.

SMILES	Chronic BCR inh	VP16 counter	SW480 rereplic	RORg inh	MCF10A rereplic	Giardia killer
CCOC(=O)C1(Cc2ccccc2)CCCN(Cc2ccccn2)C1 (centres undefined)	0.0%	-12.2%	-4.0%	12.6µM*	6.6%	-7.4
CC(C)S(=O)(=O)c1csc(C(=O)NN)c1-n1cccc1	-1.9%	3.5%	-10.5%	?	0.1%	2.5
Cc1ccc(OCC(=O)N/N=C\c2cn(Cc3ccccc3)c3ccccc23)cc1C	4.0%	?	-6.0%	11.2µM*	8.7%	-9.0
CN(CC(=O)Nc1c(Cl)cccc1Cl)C(=O)CCC1CCCC1	0.8%	11.2µM*	19.0%	-56.0%	3.8%	16.9
COc1cc(/C=C/C(=O)O)cc(S(=O)(=O)Nc2ccc3nc(SC)sc3c2)c1OC	8.0%	-5.3%	-5.5%	-6.2%	-0.2%	4.6
